Source: PubChem (National Center for Advancing Translational Sciences (NCATS))
HT1080 IDH1KD tx – qHTS for induction of synthetic lethality in tumor cells producing 2HG: qHTS for the HT-1080-IDH1KD cell line. HT-1080 IDH1 knockdown viability, ATP luminescence, 48 h. Potency, µM (top dose mostly 46.1 µM), for the others: at the top dose activity, negative = toxicity, actives largely listed as cytotoxic. 360,000 compounds, 2% hits;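 note: 0% = DMSO wells and -100% = cell-free medium wells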
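Knockdown cells (IDH1KD HT-1080) received compounds 2 h after plating at 750 cells/well and were kept 48 h at 37 °C in 5% FBS RPMI. A CellTiter-Glo luminescence read gave % activity for curve fitting.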
ATXN2 expr inh – Primary qHTS for Inhibitors of ATXN expression | HEK-293 ATXN2-luciferase reporter, luminescence, 24 h | Potency, µM (series often up to 57 µM), for inactives: at the highest dose activity change, negative = inhibition, hits mostly inhibitors | 360,000 compounds, 0.72% hits | AID 1745845, 2022; note: % is set by controls: 0 for no effect and ±100 for the full control effect; nearly all actives have a fitted effect of over 55% in size
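qHTS (up to 57 uM final) was run with 24 h compound exposure of reporter cells at 37 °C. Each well was multiplexed: SteadyGlo luminescence measured ATXN2-luciferase expression after a fluorogenic Gly-Phe-AFC viability readout (25 uM final).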
ATXN viability – Viability Counterscreen for Primary qHTS for Inhibitors of ATXN expression | S2 cells (HEK-293 line with an ATXN2-luciferase reporter) viability, CellTiter-Fluor protease fluorescence, 24 h | Potency, µM (series often up to 56.7 µM), most hits filed as cytotoxic | 400,000 compounds, 0.49% hits | AID 651635, 2014; note: nearly all actives have a fitted effect of over 40% in size
KB-V1 MDR tox – qHTS assay for MDR1-selective chemotherapeutics: Primary screen using the drug-selected MDR subline cells KB-V1 | KB-V1 MDR cells viability, CellTiter-Glo, 72 h | Potency, µM (doses to about 46.1 µM), hits mostly cytotoxic | 400,000 compounds, 3.4% hits; note: % is set by controls: 0 for no effect and ±100 for the full control effect; nearly all actives have a fitted effect of over 60% in size
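Luminescent ATP read-out (CellTiter-Glo, 10 min) measures survival of drug-selected KB-V1 MDR cells after 72 h, 37 degrees C compound exposure. Medium: phenol-red-free DMEM, 10% FBS. Values from fitted concentration-response curves.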
HT1080-NT tox – qHTS for induction of synthetic lethality in tumor cells producing 2HG: qHTS for the HT-1080-NT fibrosarcoma cell line; 360,000 compounds, 1.6% hits; HT-1080-NT fibrosarcoma viability, CellTiter-Glo ATP luminescence, 48 h; AID 686970, 2013; Potency, µM (top dose mostly 46.1 µM), for inactives: top-dose activity, negative = less viability, most hits filed as cytotoxic;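 note: NT is the 2HG producing partner of a matched IDH1 knockdown line; 0% = DMSO-treated cells and -100% = media-only wells without cells; nearly all actives have a fitted effect of over 55% in size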
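Fibrosarcoma NT cells, 750 per well in 5% FBS RPMI, were exposed to compound for 48 hours. Viability: CellTiter-Glo luminescence.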
KB-3-1 tox – qHTS assay for MDR1-selective chemotherapeutics: Primary screen using the parental adenocarcinoma cell KB-3-1. AID 1347075, 2019. 400,000 compounds, 1.4% hits. KB-3-1 viability, CellTiter-Glo ATP luminescence, 72 h. Potency, µM (highest dose often 46.1 µM), usual class: cytotoxic; note: % is set by controls: 0 for no effect and ±100 for the full control effect; nearly all actives have a fitted effect of over 60% in size
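Here the drug-naive KB-3-1 line serves as comparator for MDR sub-line selectivity; cells received compound titrations, 72 h at 37 °C, then CellTiter-Glo readout.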
Active calls of the source: *; i = inactive; ? = inconclusive; . = not tested or not shown; [ ] = another dose, or the depositor's remark. In the library only some 6.2% were active in any assay of this set; here they are far more common. Calls come from the whole dose curve; as a rule, active = well fitted curve in the direction sought with a large enough effect; inconclusive = small, poorly fitted or top-dose-only effect, or another doubt; inactive = no such curve, though single readings can be large; an effect the other way counts as inactive or inconclusive. Potency is the fitted concentration of half-maximal effect.

SMILES	HT1080 IDH1KD tx	ATXN2 expr inh	ATXN viability	KB-V1 MDR tox	HT1080-NT tox	KB-3-1 tox
CCOc1ccccc1NC(=O)C(Sc1nnc2ccccn12)c1ccccc1 (centres undefined)	1%	-5%	i	?	1%	i
CCn1nc(C)cc1C(=O)N1CCC2(CC1)c1ccccc1[C@@H](NC(=O)c1cccnc1)[C@@H]2O	.	.	i	.	.	.
COc1c(C)cc(Br)cc1C(=O)Nc1cccc(-c2nc3ncccc3o2)c1	-3%	22µM*	32µM*	?	12%	?
CC(=O)Nc1ccc(OCC(O)CN2CCN(c3cccc(Cl)c3)CC2)cc1 (centres undefined)	-4%	-4%	i	16µM*	0%	i
Cc1ccc(S(=O)(=O)c2nnn3c2nc(NC(C)C)c2sccc23)cc1	.	.	.	i	.	i
Cc1cc2ccccc2n1CCNC(=O)c1cc(C(F)(F)F)cc(C(F)(F)F)c1	.	3%	i	i	.	i
Cc1ccc(S(=O)(=O)n2nc(-c3ccco3)nc2NCc2ccccc2Cl)cc1	.	15%	i	i	.	i
CCOC(=O)c1[nH]c2c(c1Cc1ccccc1OC)C(=O)CC(c1ccc(OCC)cc1)C2 (centres undefined)	.	1%	i	i	.	i
COc1cc(C(=O)OCC(=O)NCCCc2ccccc2)ccc1OCC(C)C	10%	4%	i	i	17%	i
CCc1ccc2[nH]c(=O)c(CN(Cc3ccco3)Cc3nnnn3Cc3ccco3)cc2c1	.	.	.	i	.	?
Cc1ccc(NC(=O)C(=O)NCC(c2cccnc2)N2CCc3ccccc3C2)cc1 (centres undefined)	.	.	.	i	.	i
N#C/C(=C\c1ccc([N+](=O)[O-])cc1)C(=O)NCCCn1ccnc1	-9%	-3%	i	i	14%	?
c1ccc(-c2nnnn2-c2ccccc2)cc1	0%	-20%	i	i	5%	i
COc1ccc(OCCNc2cc(N3CCCCC3)ccc2[N+](=O)[O-])cc1	-3%	-9%	?	i	-12%	i
Cc1ccc(C(=O)COC(=O)c2cc(=O)[nH]c3ccccc23)cc1	1%	22%	i	i	18%	i
Cc1ccc(-n2cc(C(=O)Oc3ccc(F)cc3)c3ccccc3c2=O)cc1	.	.	.	i	.	i
CCN1CCN(c2cc(C(C)C)nc3c(-c4ccccc4)c(C)nn23)CC1	16µM*	?	?	?	?	i
O=C(c1cc2c(s1)CCCCC2)N1CCN(c2ncccn2)CC1	-2%	0%	i	16µM*	7%	i
Cc1cc(F)ccc1S(=O)(=O)Nc1ccc2c(c1)CCCN2C(=O)c1cccs1	.	?	.	?	.	i
S=C(NCCCN1CCOCC1)N1CCN(c2nc(-c3ccccc3)cs2)CC1	23µM*	?	i	i	18µM*	i
CCOC(=O)/C(C#N)=C\c1cn(C)c2ccccc12	-13%	-19%	?	i	-12%	i
Cc1ccc(C=NNC(=O)c2cc(-c3cccnc3)nc3ccccc23)o1	?	-14%	i	?	?	?
Cn1c(C(=O)N2CCN(c3ccc(Cl)cc3)CC2)cc2c(=O)[nH]c3ccccc3c21	-4%	-20%	i	i	-8%	i
COc1ccc(S(=O)(=O)N2C3CCC2CC(NC(=O)NC2CCCCC2)C3)cc1 (centres undefined)	-7%	0%	i	16µM*	7%	i
COc1ccc(C(=O)c2nccc3cc(OC)c(OC)cc23)cc1OC	2%	-17%	?	16µM*	-1%	i
SMILES	HT1080 IDH1KD tx	ATXN2 expr inh	ATXN viability	KB-V1 MDR tox	HT1080-NT tox	KB-3-1 tox
COc1cc(OC)c(NC(=O)CCn2cccn2)cc1Cl	.	11%	i	i	.	i
COc1ccc(C2NCCc3c2[nH]c2ccccc32)cc1CSc1nc2ccccc2s1 (centres undefined)	23µM*	-34%	i	23µM*	23µM*	?
Cc1cc(NCCCn2ccnc2)n2nc(-c3ccc(Cl)cc3)cc2n1	-13%	8%	i	i	-1%	i
CC(=O)n1cc(/C=N/NC(N)=S)c2ccccc21	6%	6%	i	5.2µM*	18%	?
CN(C)C(=O)c1cccc(-c2cnc3c(NC=O)cc(-c4cccc(F)c4)cn23)c1	18%	?	i	?	29%	i
COc1cccc(NC(=O)CN(C)C(=O)CC2Sc3ccccc3NC2=O)c1 (centres undefined)	-11%	6%	i	23µM*	3%	i
COc1ccc(C)cc1NC(=O)CSc1nnnn1Cc1ccccc1	2%	-2%	i	i	-2%	i
CN1CCc2c(n(CC(O)CNCc3ccccc3)c3ccccc23)C1=O (centres undefined)	?	.	i	i	?	i
CN(C)c1ccc(C(=O)c2ccc(N(C)C)c3ccccc23)cc1	0.026µM*	64%	i	?	?	0.092µM*
CCC1Oc2ccc(C)cc2N(CC(=O)N(Cc2ccc(C)o2)C2CC(C)(C)NC(C)(C)C2)C1=O (centres undefined)	?	?	?	?	16µM*	?
COc1ccc(C(=O)Nc2cccc(C(=O)N/N=C/c3ccc(OC)cc3OC)c2)cc1	-15%	11µM*	i	i	-6%	i
CCCn1c(=O)sc2cc(NC(=O)c3ccc(OC)c(Br)c3)ccc21	.	?	?	i	.	23µM*
CC12CCC(C/C1=N\N=C1\NC(=O)/C(=C\c3ccc(Cl)cc3)S1)C2(C)C (centres undefined)	21µM*	5%	i	?	16µM*	?
Cc1sc2nc(C(C)C)nc(SCC(=O)N3c4ccccc4CC3C)c2c1C (centres undefined)	17%	61%	i	18µM*	8%	i
C/C(=N/NC(=O)C1CCN(S(=O)(=O)c2ccc(C)cc2)CC1)c1cccc([N+](=O)[O-])c1	-3%	7%	i	23µM*	10%	i
COc1ccc(-c2csc(NC(=O)c3ccc(S(=O)(=O)N4CCc5ccccc5C4)cc3)n2)cc1	?	-4%	i	i	-22%	?
COc1ccc(Nc2oc(COc3ccccc3F)nc2C#N)cc1	0%	?	35µM*	i	-9%	i
C[C@@H]1CN(Cc2ccc3c(c2)CN(Cc2cccc4c2OCO4)CCO3)C[C@H](C)O1	.	.	i	.	.	.
